Laboratory results from PubChem BioAssay (NCATS).
Records with an inconclusive call do not appear. Where a call stands in place of a potency, no number is given. A number with no mark means an inactive call. The source made the active and inactive calls. Calls come from the whole dose curve; as a rule, active = well fitted inhibition curve with a large enough effect; inconclusive = small, poorly fitted or top-dose-only effect; inactive = flat fitted curve, though single readings scatter.

Assays:
HB3 = experiment: qHTS profiling for inhibitors of Plasmodium falciparum proliferation (AID 504749); conditions: P. falciparum in erythrocytes, SYBR Green DNA, 72 h; series mostly up to 28.7 µM
Outline: (§1)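 Infected RBCs, 0.3% parasitemia/2.5% Hct final; cpd 72 h, 37 C, 5% CO2; lysis buffer with saponin/triton/SYBR Green I, o/n RT dark; FI 485/535; norm. to artemisinin (0.29 uM) and DMSO.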

ICS = experiment: as above; conditions: P. falciparum in erythrocytes, SYBR Green DNA, 72 h; series mostly up to 28.7 µM
Outline: as §1

JCK = experiment: as above; conditions: P. falciparum in erythrocytes, SYBR Green DNA, 72 h; series mostly up to 28.7 µM
Outline: as §1

PC15 = experiment: as above; conditions: P. falciparum in erythrocytes, SYBR Green DNA, 72 h; series mostly up to 28.7 µM
Outline: as §1

PC26 = experiment: as above; conditions: P. falciparum in erythrocytes, SYBR Green DNA, 72 h; series mostly up to 28.7 µM
Outline: as §1

PC49 = experiment: as above; conditions: P. falciparum in erythrocytes, SYBR Green DNA, 72 h; series mostly up to 28.7 µM
Outline: as §1

SC27B = experiment: as above; conditions: P. falciparum in erythrocytes, SYBR Green DNA, 72 h; series mostly up to 28.7 µM
Outline: as §1

TAB109 = experiment: as above; conditions: P. falciparum in erythrocytes, SYBR Green DNA, 72 h; series mostly up to 28.7 µM
Outline: as §1

TAB165 = experiment: as above; conditions: P. falciparum in erythrocytes, SYBR Green DNA, 72 h; series mostly up to 28.7 µM
Outline: as §1

W2 = experiment: as above; conditions: P. falciparum in erythrocytes, SYBR Green DNA, 72 h; series mostly up to 28.7 µM
Outline: as §1

CRL-7250 = normal cell line; experiment: Cytotoxic Profiling of Annotated Libraries Using Quantitative High-Throughput Screening (AID 1296008); conditions: Five cell lines viability, CellTiter-Glo ATP luminescence, 48-72 h; max response: hits give low values
Outline: (§2)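 Cytotoxicity was measured as CellTiter-Glo ATP luminescence, read after 10 min at room temperature. Compound treatment of the cells lasted 48 or 72 hr at 37 degrees Celsius in a qHTS format.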

KB-3-1 = experiment: as above; conditions: Five cell lines viability, CellTiter-Glo ATP luminescence, 48-72 h; max response: hits give low values
Outline: as §2

NIH3T3 = experiment: as above; conditions: Five cell lines viability, CellTiter-Glo ATP luminescence, 48-72 h; max response: hits give low values
Outline: as §2

N140 = experiment: qHTS profiling for inhibitors of Plasmodium falciparum proliferation (AID 504749); conditions: P. falciparum in erythrocytes, SYBR Green DNA, 72 h; series mostly up to 28.7 µM
Outline: as §1

PAD = experiment: as above; conditions: P. falciparum in erythrocytes, SYBR Green DNA, 72 h; series mostly up to 28.7 µM
Outline: as §1

TAB113 = experiment: as above; conditions: P. falciparum in erythrocytes, SYBR Green DNA, 72 h; series mostly up to 28.7 µM
Outline: as §1

HaCat = experiment: Cytotoxic Profiling of Annotated Libraries Using Quantitative High-Throughput Screening (AID 1296008); conditions: Five cell lines viability, CellTiter-Glo ATP luminescence, 48-72 h; max response: hits give low values
Outline: as §2

P93_24 = experiment: qHTS profiling for inhibitors of Plasmodium falciparum proliferation (AID 504749); conditions: P. falciparum in erythrocytes, SYBR Green DNA, 72 h; series mostly up to 28.7 µM
Outline: as §1

HEK293 = experiment: Cytotoxic Profiling of Annotated Libraries Using Quantitative High-Throughput Screening (AID 1296008); conditions: Five cell lines viability, CellTiter-Glo ATP luminescence, 48-72 h; max response: hits give low values
Outline: as §2

P94_40 = experiment: qHTS profiling for inhibitors of Plasmodium falciparum proliferation (AID 504749); conditions: P. falciparum in erythrocytes, SYBR Green DNA, 72 h; series mostly up to 28.7 µM
Outline: as §1
Note: nearly all actives have a fitted effect of over 60% in size.
Potency is the fitted concentration of half-maximal effect.

CC(=O)OCC(=O)[C@@]1(OC(C)=O)[C@@H](C)C[C@H]2[C@@H]3C[C@H](F)C4=CC(=O)C=C[C@]4(C)[C@@]3(F)[C@@H](O)C[C@@]21C
Potency (HB3): inactive | Potency (ICS): 11.2 µM (active) | Potency (JCK): inactive | Potency (PC15): inactive | Potency (PC26): inactive | Potency (PC49): inactive | Potency (SC27B): inactive | Potency (TAB109): inactive | Potency (TAB165): inactive | Potency (W2): 6.01 µM (active) | outcome (CRL-7250): inactive | max response (KB-3-1): 6.89% | max response (NIH3T3): -5%

O=C(CCN1CCC(c2ccccc2)C1)c1ccc2c(c1)OCCO2 (stereo not drawn)
Potency (HB3): inactive | Potency (ICS): inactive | Potency (JCK): inactive | Potency (N140): inactive | Potency (PAD): inactive | Potency (PC15): inactive | Potency (PC26): inactive | Potency (PC49): inactive | Potency (SC27B): inactive | Potency (TAB109): inactive | Potency (TAB113): inactive | Potency (TAB165): inactive | Potency (W2): inactive | outcome (HaCat): inactive | max response (KB-3-1): -5.38%

CC(C)=CCC1C(=O)N(c2ccccc2)N(c2ccccc2)C1=O
Potency (JCK): inactive | Potency (P93_24): inactive | Potency (PC15): inactive | Potency (PC49): inactive | Potency (TAB109): inactive | max response (CRL-7250): -25.1% | max response (KB-3-1): -9.06% | max response (NIH3T3): -29%

OC[C@H]1O[C@@H](n2cnc3c(=S)nc[nH]c32)[C@H](O)[C@@H]1O
Potency (HEK293): 4.73 µM (active) | Potency (HaCat): 2.99 µM (active) | Potency (NIH3T3): 1.88 µM (active)

COc1cccc(CCc2ccccc2OCC(CN(C)C)OC(=O)CCC(=O)O)c1 (stereo not drawn)
Potency (HB3): 12.6 µM (active) | Potency (ICS): 1.12 µM (active) | Potency (JCK): 10 µM (active) | Potency (N140): 2.82 µM (active) | Potency (P93_24): 4.47 µM (active) | Potency (P94_40): 4.47 µM (active) | Potency (PAD): 3.55 µM (active) | Potency (PC15): 5.01 µM (active) | Potency (PC26): 3.79 µM (active) | Potency (PC49): 3.16 µM (active) | Potency (SC27B): 5.01 µM (active) | Potency (TAB109): 4.47 µM (active) | Potency (TAB113): 5.62 µM (active) | Potency (TAB165): 4.47 µM (active) | Potency (W2): 0.757 µM (active) | max response (CRL-7250): 3.68% | max response (KB-3-1): -2.49% | max response (NIH3T3): -1.97%

CCN(CC)CCOC(=O)C(c1ccccc1)C1CCCCC1 (stereo not drawn)
Potency (HB3): inactive | Potency (JCK): inactive | Potency (N140): inactive | Potency (P94_40): inactive | Potency (PC49): inactive | Potency (SC27B): inactive | Potency (TAB109): inactive | Potency (TAB165): inactive | Potency (W2): 7.57 µM (active) | outcome (HaCat): inactive | max response (KB-3-1): -2.77%

CN1CCCC(CC2c3ccccc3Sc3ccccc32)C1 (stereo not drawn)
max response (HaCat): 2.06% | max response (KB-3-1): 7.2%

Oc1c(I)cc(Cl)c2cccnc12
Potency (HB3): inactive | Potency (JCK): inactive | Potency (P93_24): inactive | Potency (P94_40): 12.6 µM (active) | Potency (PC15): inactive | Potency (PC26): inactive | Potency (PC49): inactive | Potency (TAB109): 12.6 µM (active) | Potency (TAB165): 12.6 µM (active) | Potency (W2): inactive | outcome (HaCat): inactive | max response (KB-3-1): -8.86%

CCCCOc1ccc(C(=O)CCN2CCCCC2)cc1
Potency (HB3): inactive | Potency (ICS): inactive | Potency (JCK): inactive | Potency (N140): inactive | Potency (P93_24): inactive | Potency (P94_40): inactive | Potency (PAD): inactive | Potency (PC15): inactive | Potency (PC26): inactive | Potency (PC49): inactive | Potency (SC27B): inactive | Potency (TAB109): inactive | Potency (TAB113): inactive | Potency (TAB165): inactive | outcome (HaCat): inactive | max response (KB-3-1): 0.445% | max response (NIH3T3): -2.83%

CCCCCCCCCCCCCCCC[N+](C)(C)CCN(Cc1ccc(OC)cc1)c1ncccn1
Potency (HB3): inactive | Potency (JCK): inactive | Potency (P94_40): inactive | Potency (PAD): inactive | Potency (PC26): inactive | Potency (PC49): inactive | Potency (HEK293): 9.44 µM (active) | max response (KB-3-1): -4.99%

Clc1ccc2c(c1)CCc1cccnc1C2=C1CCNCC1
Potency (HB3): inactive | Potency (ICS): 11.2 µM (active) | Potency (JCK): inactive | Potency (PC26): 13.5 µM (active) | Potency (SC27B): inactive | Potency (W2): 3.38 µM (active) | max response (HaCat): -1.5% | max response (KB-3-1): -7.06%

Cc1c(C)n(CCN(C)C)c2ccc(C(=O)OCCN(C)C)cc12
Potency (HB3): inactive | Potency (JCK): inactive | Potency (N140): inactive | Potency (P93_24): inactive | Potency (P94_40): inactive | Potency (PAD): inactive | Potency (PC15): inactive | Potency (PC26): inactive | Potency (PC49): inactive | Potency (SC27B): inactive | Potency (TAB109): inactive | Potency (TAB113): inactive | Potency (TAB165): inactive | outcome (HaCat): inactive | max response (KB-3-1): 2.08% | Potency (NIH3T3): 7.5 µM (active)

COc1cc(N)c(Cl)cc1C(=O)NC1CCN(CCCOc2ccc(F)cc2)CC1OC (stereo not drawn)
max response (HaCat): -1.88% | max response (KB-3-1): 6.35%

CNCC[C@@H](Oc1ccccc1C)c1ccccc1
max response (HaCat): 1.42% | max response (KB-3-1): -7.4%

C[C@@H]1C[C@H]2[C@@H]3C[C@H](F)C4=CC(=O)C(Cl)=C[C@]4(C)[C@@]3(F)[C@@H](O)C[C@]2(C)[C@@]1(O)C(=O)CO
max response (HaCat): 2.77% | max response (KB-3-1): 11.7% | max response (NIH3T3): -7.22%

Cc1c(C)n(Cc2ccccc2)c2ccc(C(=O)OCCN(C)C)cc12
Potency (HB3): inactive | Potency (JCK): inactive | Potency (N140): inactive | Potency (P93_24): inactive | Potency (P94_40): inactive | Potency (PAD): inactive | Potency (PC15): inactive | Potency (PC26): inactive | Potency (PC49): inactive | Potency (SC27B): inactive | Potency (TAB109): inactive | Potency (TAB113): inactive | Potency (TAB165): inactive | outcome (HaCat): inactive | max response (KB-3-1): 1.73%
